# Experimental data as given in ChEMBL document CHEMBL3988442, “University of Dundee, Small-Polar-MMV Screening Library” (2021).
# Molecular target: T1, Aspartate--tRNA(Asp/Asn) ligase (Mycobacterium tuberculosis (strain ATCC 25618 / H37Rv)) (UniProt P9WFW3); note: in the data most compounds retested in dose-response had high values
# T1 sequence (whole entry): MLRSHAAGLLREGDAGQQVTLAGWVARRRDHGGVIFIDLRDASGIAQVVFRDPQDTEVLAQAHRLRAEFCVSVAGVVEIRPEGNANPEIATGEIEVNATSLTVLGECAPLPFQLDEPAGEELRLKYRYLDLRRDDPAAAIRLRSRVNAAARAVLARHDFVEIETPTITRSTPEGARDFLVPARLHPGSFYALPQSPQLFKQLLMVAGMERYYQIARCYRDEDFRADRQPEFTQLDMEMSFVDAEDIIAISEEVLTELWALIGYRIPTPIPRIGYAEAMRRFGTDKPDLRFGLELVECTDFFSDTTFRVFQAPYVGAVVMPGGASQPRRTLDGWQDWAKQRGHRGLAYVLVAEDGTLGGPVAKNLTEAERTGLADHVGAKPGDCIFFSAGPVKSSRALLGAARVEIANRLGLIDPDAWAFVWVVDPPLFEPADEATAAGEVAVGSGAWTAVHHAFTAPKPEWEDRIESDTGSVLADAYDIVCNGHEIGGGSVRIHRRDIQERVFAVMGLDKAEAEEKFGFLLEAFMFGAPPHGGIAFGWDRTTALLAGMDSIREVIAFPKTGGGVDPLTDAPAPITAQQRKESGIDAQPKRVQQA
# Test: Assay for Asp RNA synthetase-1 from Mycobacterium tuberculosis
# Assay type: functional
# Design: scale not given: direction of the effect not stated beside the values
# Details: 30 µM
row,SMILES,Percent Effect [%]
1,COc1c(C)cnc(CN2CCC(C(=O)N(C)C)CC2)c1C,-0.91
2,CCc1ncc2c(n1)CN(Cc1nc(-c3ccsc3)oc1C)CC2,2.25
3,O=C(Cc1ccc2c(c1)OCO2)N1CCN(c2cnccn2)CC1,-3.06
4,CC1=N[C@@]2(CC[C@@H]3CN(S(=O)(=O)CC(C)C)C[C@@H]32)C(=O)N1CC(C)C,-0.749
5,CS(=O)(=O)Cc1cccc(C(=O)NCC2Cc3ccccc3O2)c1 (stereo not drawn),8.39
6,Cc1ccc(OCCC(=O)NC2CCc3nccn3C2)cc1 (stereo not drawn),-1.56
7,O=C(NC(CO)CO)c1coc(COc2cccc(F)c2)n1,-1.14
8,CCOCC1CN(C(=O)CS(C)(=O)=O)Cc2cnn(C)c21 (stereo not drawn),1.19
9,O=S(=O)(c1cccs1)N1CCCn2nnc(CN3CCCCC3)c2C1,5.59
10,c1cn2c(n1)CN(CC1CC1)CC(CN1CCOCC1)C2 (stereo not drawn),11.1
11,COc1cccc2cc(CNCc3ccnc(N4CCOCC4)c3)oc12,-2.91
12,CCOCCC(=O)Nc1cccc(Oc2ccccn2)c1,5.81
13,COc1cccc(C(=O)NCC(O)c2cccs2)c1 (stereo not drawn),-4.63
14,CSc1ccc(S(=O)(=O)N2CCCCC2CCNC(C)=O)cc1 (stereo not drawn),7.57
15,COc1ccnc(N2CCN(C(=O)c3cnn(C)c3C3CC3)CC2)n1,-3.2
16,COCCN1CCC(NC(=O)C2(c3cc(C)cc(C)c3)CC2)CC1,-4.05
17,COc1cccc(CC2CN(C3CCN(C(C)=O)CC3)CCO2)c1 (stereo not drawn),-4.28
18,Cc1ccc(S(=O)(=O)NC2CC2)cc1C,-2.59
19,O=C(NCCc1nnc2n1CCC2)NCC1(c2cccc(F)c2)CC1,-2.55
20,C1CC(CN2CCO[C@H]3[C@H](OCC4CC4)CC[C@@H]32)CCO1,0.999

row,SMILES,Percent Effect [%]
1,CCC(O)CN1CCN(C(=O)c2cccn2Cc2cccs2)CC1 (stereo not drawn),0.685
2,Cc1nn(C)c(Cl)c1C1CCCN1C(=O)c1ccc2c(c1)OCO2 (stereo not drawn),-0.434
3,Cc1[nH]/c(=N\C(=O)c2csc(NCC(C)C)n2)sc1C,0.43
4,CN(C(=O)Cn1nc(-c2cccs2)ccc1=O)C1CCS(=O)(=O)C1 (stereo not drawn),1.02
5,COCC(=O)N1CCCn2c(CN3CCCCC3)nnc2C1,1.5
6,COc1ccccc1C1CNC(=O)c2nc(-c3cnn(C)c3)[nH]c2C1 (stereo not drawn),1.33
7,CCN1CCC(NC(=O)CN2CCc3c(ncn3C)C2)CC1,-4.88
8,CS(=O)(=O)c1ccccc1C(=O)NCC1Cc2ccccc2O1 (stereo not drawn),9.98
9,COc1ccc(CN(Cc2cncn2C)CC2CCCO2)c(OC)c1 (stereo not drawn),7.91
10,O=C(NS(=O)(=O)c1cc(Cl)sc1Cl)c1cccc2c1OCCO2,1.84
11,O=C(Cc1ccc2c(c1)CCO2)N1CCN(c2cnccn2)CC1,-4.06
12,Cc1nc(CN2C[C@@H]3CN(C(=O)c4cccn4C)C[C@@H]3C2=O)cs1,-0.382
13,O=C(Nc1cc(C(F)(F)F)c[nH]c1=O)N1CCCSCC1,5.77
14,CN1CCC(Cc2cc(Nc3ncccn3)ncn2)CC1,7.7
15,Cn1nnc2c1CCN(Cc1ccccc1)C2COCC1CC1 (stereo not drawn),2.13
16,Cc1ccsc1-c1nnc(C2CCN(Cc3ccc(F)cc3)CC2)o1,-1.86
17,CC(NC(=O)c1cc(Br)c2c(c1)OCCO2)C(N)=O (stereo not drawn),-2.13
18,CCn1ccnc1CN1CCN(C(C)C(=O)N2CCC(C)CC2)CC1 (stereo not drawn),-3.5
19,CS(=O)(=O)N1CCc2c(cccc2NC(=O)CC(F)(F)F)C1,5.45

# Molecular target: Shiga toxin 2 (Escherichia coli O157:H7) (UniProt P09385+P09386)
# Test: E. coli 0.157:H7 Shiga Toxin SOP - stx2 screening assay
# Assay type: functional
# Design: scale not given: direction of the effect not stated beside the values
# Details: 30 µM
row,SMILES,Percent Effect [%]
1,COc1c(C)cnc(CN2CCC(C(=O)N(C)C)CC2)c1C,10.2
2,CCc1ncc2c(n1)CN(Cc1nc(-c3ccsc3)oc1C)CC2,25.2
3,O=C(Cc1ccc2c(c1)OCO2)N1CCN(c2cnccn2)CC1,19
4,CC1=N[C@@]2(CC[C@@H]3CN(S(=O)(=O)CC(C)C)C[C@@H]32)C(=O)N1CC(C)C,9.05
5,CS(=O)(=O)Cc1cccc(C(=O)NCC2Cc3ccccc3O2)c1 (stereo not drawn),-0.655
6,Cc1ccc(OCCC(=O)NC2CCc3nccn3C2)cc1 (stereo not drawn),-18
7,O=C(NC(CO)CO)c1coc(COc2cccc(F)c2)n1,-3.72
8,CCOCC1CN(C(=O)CS(C)(=O)=O)Cc2cnn(C)c21 (stereo not drawn),-6.98
9,O=S(=O)(c1cccs1)N1CCCn2nnc(CN3CCCCC3)c2C1,-16.9
10,c1cn2c(n1)CN(CC1CC1)CC(CN1CCOCC1)C2 (stereo not drawn),-18
11,COc1cccc2cc(CNCc3ccnc(N4CCOCC4)c3)oc12,26.8
12,CCOCCC(=O)Nc1cccc(Oc2ccccn2)c1,-31.9
13,COc1cccc(C(=O)NCC(O)c2cccs2)c1 (stereo not drawn),2.93
14,CSc1ccc(S(=O)(=O)N2CCCCC2CCNC(C)=O)cc1 (stereo not drawn),-4.85
15,COc1ccnc(N2CCN(C(=O)c3cnn(C)c3C3CC3)CC2)n1,11.7
16,COCCN1CCC(NC(=O)C2(c3cc(C)cc(C)c3)CC2)CC1,22.9
17,COc1cccc(CC2CN(C3CCN(C(C)=O)CC3)CCO2)c1 (stereo not drawn),-26
18,Cc1ccc(S(=O)(=O)NC2CC2)cc1C,-0.587
19,O=C(NCCc1nnc2n1CCC2)NCC1(c2cccc(F)c2)CC1,4.87
20,C1CC(CN2CCO[C@H]3[C@H](OCC4CC4)CC[C@@H]32)CCO1,-6.68

row,SMILES,Percent Effect [%]
1,CCC(O)CN1CCN(C(=O)c2cccn2Cc2cccs2)CC1 (stereo not drawn),9.26
2,Cc1nn(C)c(Cl)c1C1CCCN1C(=O)c1ccc2c(c1)OCO2 (stereo not drawn),12
3,Cc1[nH]/c(=N\C(=O)c2csc(NCC(C)C)n2)sc1C,12
4,CN(C(=O)Cn1nc(-c2cccs2)ccc1=O)C1CCS(=O)(=O)C1 (stereo not drawn),-35.1
5,COCC(=O)N1CCCn2c(CN3CCCCC3)nnc2C1,-19.1
6,COc1ccccc1C1CNC(=O)c2nc(-c3cnn(C)c3)[nH]c2C1 (stereo not drawn),-58
7,CCN1CCC(NC(=O)CN2CCc3c(ncn3C)C2)CC1,19.9
8,CS(=O)(=O)c1ccccc1C(=O)NCC1Cc2ccccc2O1 (stereo not drawn),-13
9,COc1ccc(CN(Cc2cncn2C)CC2CCCO2)c(OC)c1 (stereo not drawn),11.4
10,O=C(NS(=O)(=O)c1cc(Cl)sc1Cl)c1cccc2c1OCCO2,-6.84
11,O=C(Cc1ccc2c(c1)CCO2)N1CCN(c2cnccn2)CC1,-23.3
12,Cc1nc(CN2C[C@@H]3CN(C(=O)c4cccn4C)C[C@@H]3C2=O)cs1,-4.43
13,O=C(Nc1cc(C(F)(F)F)c[nH]c1=O)N1CCCSCC1,8.92
14,CN1CCC(Cc2cc(Nc3ncccn3)ncn2)CC1,7.59
15,Cn1nnc2c1CCN(Cc1ccccc1)C2COCC1CC1 (stereo not drawn),-19.5
16,Cc1ccsc1-c1nnc(C2CCN(Cc3ccc(F)cc3)CC2)o1,-123
17,CC(NC(=O)c1cc(Br)c2c(c1)OCCO2)C(N)=O (stereo not drawn),-4.92
18,CCn1ccnc1CN1CCN(C(C)C(=O)N2CCC(C)CC2)CC1 (stereo not drawn),-22.7
19,CS(=O)(=O)N1CCc2c(cccc2NC(=O)CC(F)(F)F)C1,2.18
